# Measured values reported in PubChem BioAssay (NCATS).
# Records with an inconclusive call do not appear. Active and inactive are the calls of the source. Unless noted, calls follow the shape of the dose curve; as a rule, active = well fitted curve in either direction with a large enough effect (not every such curve was filed as active); inconclusive = small, poorly fitted or top-dose-only effect, or another doubt; inactive = flat fitted curve, though single readings scatter.
# How the values were obtained:
# [1] = AP1 Signaling Pathway (AID 357); details: ME-180 AP-1-bla reporter, EGF-induced, beta-lactamase ratio, 5 h; at 17.2 µM (top of the series) unless noted;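 also: ME-180 reporter cells stimulated with EGF at its EC50 level; % is scaled to controls: 0 for no effect and ±100 for the full control effect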
# Outline: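 AP-1-bla ME-180 cells, Opti-MEM + 0.5% dialyzed FBS, plated overnight 37 °C. Cpd titration + EC50 EGF, 5 h 37 °C. CCF4 2.5 h RT; ex 405, em 460/530 ratio → %activity, AC50.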
# [2] = Stat Signaling Pathway (AID 446); details: ME-180 SIE beta-lactamase reporter, IL-6 stimulated, 5 h; at 17.2 µM (top of the series) unless noted;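 also: ME-180 cervical cancer cells given 40 pM IL-6 alongside compound; SIE-controlled beta-lactamase reporter measured as 460/530 nm FRET emission ratio; % is scaled to controls: 0 for no effect and ±100 for the full control effect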
# Outline: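 Normalization used AC90 stimulation (300 pM IL-6) and AC90 inhibition (125 nM pan-JAK inhibitor at 40 pM IL-6). The underlying signal is SIE-driven beta-lactamase in ME-180 cells after 5 h IL-6 exposure with compound.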
# [3] = target: Glucocorticoid receptor (Homo sapiens) (UniProt P04150); assay: GR-GFP Redistribution (AID 450;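 active = compounds whose dose series gives a full or clear partial fitted curve of increased nuclear translocation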; also: potency is read from the fitted curve at half-maximal effect)
# Sequence of Glucocorticoid receptor (Homo sapiens) (P04150 whole entry, looked up, the tested form may be a part): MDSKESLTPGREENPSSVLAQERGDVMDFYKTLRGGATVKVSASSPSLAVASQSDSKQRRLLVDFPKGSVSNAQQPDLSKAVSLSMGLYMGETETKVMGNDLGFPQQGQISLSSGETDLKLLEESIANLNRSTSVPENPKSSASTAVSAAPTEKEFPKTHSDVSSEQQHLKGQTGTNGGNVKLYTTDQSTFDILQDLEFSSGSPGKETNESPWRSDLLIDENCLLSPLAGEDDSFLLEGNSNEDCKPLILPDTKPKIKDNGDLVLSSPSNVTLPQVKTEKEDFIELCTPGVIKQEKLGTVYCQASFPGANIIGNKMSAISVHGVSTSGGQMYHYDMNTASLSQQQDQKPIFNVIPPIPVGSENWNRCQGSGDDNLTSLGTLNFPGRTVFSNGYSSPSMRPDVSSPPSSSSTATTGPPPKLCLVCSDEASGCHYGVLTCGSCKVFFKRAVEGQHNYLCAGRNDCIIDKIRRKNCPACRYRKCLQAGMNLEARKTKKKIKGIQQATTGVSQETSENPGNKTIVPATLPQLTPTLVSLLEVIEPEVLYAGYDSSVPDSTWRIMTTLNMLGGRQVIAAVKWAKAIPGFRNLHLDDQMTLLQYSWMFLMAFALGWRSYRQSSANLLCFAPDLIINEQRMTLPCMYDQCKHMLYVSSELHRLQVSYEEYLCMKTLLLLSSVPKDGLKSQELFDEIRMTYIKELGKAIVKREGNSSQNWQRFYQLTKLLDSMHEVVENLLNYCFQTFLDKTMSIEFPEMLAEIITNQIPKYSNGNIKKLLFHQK
# [4] = target: Glucocorticoid receptor (Homo sapiens) (UniProt P04150); assay: GR-EFC Redistribution (AID 451; calls by dose curve; also: potency is read from the fitted curve at half-maximal effect); details: CHO-K1 GR-EFC translocation, beta-gal luminescence, 2 h
# Outline: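 Translocation of GR-ED fusion to nuclear EA restores b-gal, read by luminescence after 1 h room-temperature detection. Engineered CHO-K1 biosensor cells, 1,000/well, exposed 2 h at 37 C to titrations up to 46 uM final.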
# [5] = target: Cytochrome P450 2D6 (Homo sapiens) (UniProt P10635); assay: qHTS Assay for Inhibitors and Substrates of Cytochrome P450 2D6 (AID 891; active = well fitted curve in the direction sought with a large enough effect; an effect the other way counts as inactive or inconclusive;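 also: luciferin methyl ether substrate demethylated by CYP2D6 with NADPH regeneration; % is scaled to controls: 0 for no effect and ±100 for the full control effect; nearly all actives have a fitted effect of over 60% in size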)
# Sequence of Cytochrome P450 2D6 (Homo sapiens) (P10635 whole entry, looked up): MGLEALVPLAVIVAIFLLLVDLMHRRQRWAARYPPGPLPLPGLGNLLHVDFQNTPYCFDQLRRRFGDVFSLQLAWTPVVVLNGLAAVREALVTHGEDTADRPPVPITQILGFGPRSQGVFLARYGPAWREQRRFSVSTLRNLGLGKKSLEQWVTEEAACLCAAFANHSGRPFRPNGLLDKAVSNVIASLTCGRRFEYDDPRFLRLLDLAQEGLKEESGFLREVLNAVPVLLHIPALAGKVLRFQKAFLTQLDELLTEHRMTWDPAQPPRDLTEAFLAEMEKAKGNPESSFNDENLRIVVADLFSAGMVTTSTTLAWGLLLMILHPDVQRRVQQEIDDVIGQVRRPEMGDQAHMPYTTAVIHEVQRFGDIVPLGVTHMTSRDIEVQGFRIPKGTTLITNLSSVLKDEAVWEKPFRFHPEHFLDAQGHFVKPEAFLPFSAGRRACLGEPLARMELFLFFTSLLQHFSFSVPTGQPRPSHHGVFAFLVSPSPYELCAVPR
# Outline: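 Luminescent read-out of luciferin formed by 5 nM human CYP2D6 demethylating 30 uM Luciferin-ME EGE (Km level) over 60 min at room temperature after NADPH regeneration addition. Data normalized to full inhibition by 1.43 uM quinidine.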
# [6] = target: Cytochrome P450 2C19 (Homo sapiens) (UniProt P33261); assay: qHTS Assay for Inhibitors and Substrates of Cytochrome P450 2C19 (AID 899; active = well fitted curve in the direction sought with a large enough effect; an effect the other way counts as inactive or inconclusive; also: potency is read from the fitted curve at half-maximal effect; nearly all actives have a fitted effect of over 60% in size)
# Sequence of Cytochrome P450 2C19 (Homo sapiens) (P33261 whole entry, looked up): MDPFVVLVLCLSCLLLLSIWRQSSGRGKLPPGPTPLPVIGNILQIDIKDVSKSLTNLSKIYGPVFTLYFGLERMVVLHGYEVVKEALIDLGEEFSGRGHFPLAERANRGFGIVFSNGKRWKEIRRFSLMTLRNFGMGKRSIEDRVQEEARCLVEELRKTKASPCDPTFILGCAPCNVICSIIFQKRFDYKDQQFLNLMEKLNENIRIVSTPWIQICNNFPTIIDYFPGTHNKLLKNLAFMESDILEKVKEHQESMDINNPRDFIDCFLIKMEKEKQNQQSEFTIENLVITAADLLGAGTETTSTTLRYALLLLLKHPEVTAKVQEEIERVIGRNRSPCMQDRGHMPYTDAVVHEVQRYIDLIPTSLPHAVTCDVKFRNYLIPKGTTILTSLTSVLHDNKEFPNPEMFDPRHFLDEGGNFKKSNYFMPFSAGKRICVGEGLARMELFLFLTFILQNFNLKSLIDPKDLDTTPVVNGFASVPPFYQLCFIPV
# Outline: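 5nM enzyme + 10uM Luciferin-H EGE (=KM), 50mM KPO4; cpd pin-transferred, 10 min 37C; NADPH regen, 60 min 37C; stopped w/ luciferin detection reagent, 20 min; luminescence. Normalized to 57uM ketoconazole (AC100).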
# [7] = target: Mitogen-activated protein kinase 10 (Mus musculus) (UniProt Q61831); assay: JNK3 AlphaScreen Assay (AID 530);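 also: kinase came from lysate of stimulated human HepG2 cells; signal reports phosphorylation of biotinylated GST-cJun 1-79 at Ser73 with 10 µM ATP; % is scaled to controls: 0 for no effect and ±100 for the full control effect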
# Outline: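 qHTS titrations with 15 min compound pre-incubation before adding ATP (10 uM final). Read-out: AlphaScreen of Ser73-phosphorylated biotin-GST-cJun using HepG2 lysate JNK3 activated by IL-1β and TNFα.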
# [8] = target: 3',5'-cyclic-AMP phosphodiesterase 4B (Homo sapiens) (UniProt Q07343); assay: qHTS Assay for Inhibitors of PDE-IV (AID 607; active = well fitted activation curve with a large enough effect in the main read-out, with a control signal flat, not every such curve was filed as active; also: % of control where 0% means no effect)
# Sequence of 3',5'-cyclic-AMP phosphodiesterase 4B (Homo sapiens) (Q07343 whole entry, looked up): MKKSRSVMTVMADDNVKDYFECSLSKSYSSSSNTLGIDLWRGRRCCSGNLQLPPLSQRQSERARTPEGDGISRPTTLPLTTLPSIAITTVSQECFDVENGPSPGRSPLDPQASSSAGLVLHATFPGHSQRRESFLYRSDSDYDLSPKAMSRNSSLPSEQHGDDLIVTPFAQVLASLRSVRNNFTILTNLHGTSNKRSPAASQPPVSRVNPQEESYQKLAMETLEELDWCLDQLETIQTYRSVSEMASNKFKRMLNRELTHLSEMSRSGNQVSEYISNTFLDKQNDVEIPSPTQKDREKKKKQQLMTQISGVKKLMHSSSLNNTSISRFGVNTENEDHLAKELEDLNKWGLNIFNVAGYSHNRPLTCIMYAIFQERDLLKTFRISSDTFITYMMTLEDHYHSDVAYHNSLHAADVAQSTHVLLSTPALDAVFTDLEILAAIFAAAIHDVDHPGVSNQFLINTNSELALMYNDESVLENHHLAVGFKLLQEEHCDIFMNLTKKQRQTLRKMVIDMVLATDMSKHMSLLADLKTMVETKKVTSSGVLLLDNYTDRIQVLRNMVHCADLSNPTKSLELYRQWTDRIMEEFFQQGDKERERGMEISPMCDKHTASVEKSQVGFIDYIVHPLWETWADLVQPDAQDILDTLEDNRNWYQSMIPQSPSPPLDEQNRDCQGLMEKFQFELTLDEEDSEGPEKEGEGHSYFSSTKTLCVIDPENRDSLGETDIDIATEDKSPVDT
# Outline: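 HEK293 ACTOne cells with CNG channel (1000/well), endogenous PDE4; membrane potential dye, compounds up to 22.9 uM final. Fluorescence Ex 535/Em 590; RO 20-1724 (100 uM final) as reference.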
# [9] = qHTS Assay for Identification of Small Molecule Agonists for Hypoxia Response Element Signaling Pathway (AID 914; active = well fitted activation curve with a large enough effect in the signal ratio, with a control signal flat, not every such curve was filed as active; the % refers to the signal ratio; also: % of control where 0% means no effect); details: ME-180 (cervical carcinoma) HRE-bla reporter, beta-lactamase ratio, CoCl2, 17 h; activation: active compounds read high
# Outline: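 HRE-bla ME-180 assay for agonist-like enhancement of an EC50 CoCl2 stimulus: 17 h at 37 degrees Celsius, CCF4 for 2.5 h, ratiometric 460/530 nm signal converted to %Activity and fitted to AC50.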
# [10] = target: Cytochrome P450 3A4 (Homo sapiens) (UniProt P08684); assay: qHTS Assay for Activators of Cytochrome P450 3A4 (AID 885; active = well fitted curve in the direction sought with a large enough effect; an effect the other way counts as inactive or inconclusive; also: nearly all actives have a fitted effect of over 65% in size)
# Sequence of Cytochrome P450 3A4 (Homo sapiens) (P08684 whole entry, looked up): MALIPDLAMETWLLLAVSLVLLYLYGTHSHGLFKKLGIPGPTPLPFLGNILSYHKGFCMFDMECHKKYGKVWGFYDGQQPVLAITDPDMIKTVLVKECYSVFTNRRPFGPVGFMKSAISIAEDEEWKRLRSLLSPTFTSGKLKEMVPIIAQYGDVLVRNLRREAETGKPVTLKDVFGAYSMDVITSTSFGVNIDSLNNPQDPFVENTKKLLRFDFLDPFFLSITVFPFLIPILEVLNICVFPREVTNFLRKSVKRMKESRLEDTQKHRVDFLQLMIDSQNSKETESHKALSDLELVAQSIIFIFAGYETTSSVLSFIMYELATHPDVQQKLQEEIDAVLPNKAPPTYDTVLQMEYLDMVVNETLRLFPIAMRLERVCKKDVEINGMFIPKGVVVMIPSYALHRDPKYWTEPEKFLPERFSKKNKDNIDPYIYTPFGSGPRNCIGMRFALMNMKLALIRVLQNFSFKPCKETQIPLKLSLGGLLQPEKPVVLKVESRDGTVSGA
# Outline: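 Human CYP3A4 dealkylates Luciferin-PPXE to luciferin, which luciferase detection converts to light. Substrate was at its KM (25uM), buffer 200mM KPO4, reaction 60 min at RT.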
smiles,measurement,setting,value
Clc1ccc([C@@H](c2ccccc2Cl)C(Cl)Cl)cc1,"activity change, negative = inhibition",[1],-7.25% [at 38 µM] (inactive)
same,"activity, negative = inhibition",[2],2.17% [at 38 µM] (inactive)
same,Potency,[3],> 46 µM (inactive)
same,Potency,[4],> 46 µM (inactive)
same,Potency,[5],inactive
same,Potency,[6],0.631 µM (active)
CC(=O)O[C@]12CC[N@+]3(C)CCCC[C@@H]3[C-]1Nc1ccccc12,"activity change, negative = inhibition",[1],2.61% [at 7.69 µM] (inactive)
same,"activity, negative = inhibition",[2],1.87% [at 7.69 µM] (inactive)
same,Potency,[3],> 46 µM (inactive)
same,"activity change, negative = inhibition",[7],4.94% [at 11.4 µM] (inactive)
same,Potency,[8],inactive
same,activation,[9],4.44% (inactive)
CCCC(=O)Nc1nn(CCC)c2nc3ccccc3cc12,"activity change, negative = inhibition",[1],-2.33% (inactive)
same,"activity, negative = inhibition",[2],-4.63% (inactive)
same,Potency,[3],> 20.6 µM (inactive)
CCCCCCCCN[C@@H](C)[C@H](O)c1ccc(SC(C)C)cc1,"activity change, negative = inhibition",[1],0.133% (inactive)
same,"activity, negative = inhibition",[2],7.39% (inactive)
same,Potency,[3],> 20.6 µM (inactive)
same,Potency,[7],inactive
same,Potency,[10],inactive
Cc1ccc(-n2ncc3c(N4CCC(C(N)=O)CC4)ncnc32)c(C)c1,"activity change, negative = inhibition",[1],5.42% (inactive)
same,"activity, negative = inhibition",[2],-2.42% (inactive)
same,Potency,[3],> 20.6 µM (inactive)
C[C@H](CCC(=O)O)[C@H]1CC[C@@H]2[C@H]3CC[C@H]4C[C@@H](O)CC[C@@]4(C)[C@H]3CC[C@]21C,"activity change, negative = inhibition",[1],13.9% (inactive)
same,"activity, negative = inhibition",[2],-1.14% (inactive)
same,Potency,[3],> 20.6 µM (inactive)
same,Potency,[4],> 20.6 µM (inactive)
same,Potency,[7],inactive
same,Potency,[8],inactive
